Hit rate of the full screen: of about 190,000 compounds, about 3,500 (1.8%) were called active. This is one part of a sample in which actives are shown more often than they occur.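 The calls were made as follows: active = inhibition above a set limit, 3 SD over mean compound inhibition (cut at about 8.4% in these data); inactive = the rest.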
Test: inhibitors of the yeast RAM network, primary screen, dse1pr::URA3 reporter, 5-FOA selection (AID 868);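 also: 0% = DMSO-only wells with no growth and 100% = 10 µM 1-NA-PP1 full growth; inhibition rescues growth on 5-FOA so higher OD means more RAM inhibition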
Settings: S. cerevisiae dse1pr::URA3 reporter, 5-FOA growth OD615, 2 d; at 50 µM; hits give high values; analog-sensitive cbk1-as2 kinase mutant strain

inhibition, inactive:
COc1cc(/C=C(\C#N)C(=O)Nc2ccc3ccccc3c2)c([N+](=O)[O-])cc1OC -0.51%
COc1ccc([N+](=O)[O-])cc1NC(=O)CCc1ccccc1 0.95%
Cn1c(=O)c2c(ncn2CC(=O)N/N=C/c2cn[nH]c2-c2ccc(F)cc2)n(C)c1=O 1.49%
NS(=O)(=O)c1cccc(NC(=O)COC(=O)/C=C/c2ccco2)c1 0.38%
COc1ccc(NS(=O)(=O)c2ccc(NC(=O)c3ccc(N(C)S(C)(=O)=O)cc3)cc2)cc1 4.92%
CCN(C(=O)CSc1nc2ccccc2n1CC)C1CCS(=O)(=O)C1 (configuration not stated) 0.65%
CC1CCCCC1NC(=O)COC(=O)Cc1ccc(Br)cc1 (configuration not stated) 1.96%
Cc1nn(-c2ccccc2)c(C)c1/C=N/NC(=O)CSc1nc2ccccc2c(=O)n1-c1ccccc1 2.56%
Cc1ccc(C(C[N+](=O)[O-])c2c(C)cc3ccccn23)cc1 (configuration not stated) 5.1%
CC(/C=N/NC(=O)c1cc(-c2ccc3ccccc3c2)n[nH]1)=C\c1ccco1 2.36%
C/C=N/NC(=O)CCCC(=O)N/N=C/C 0.88%
Cc1nn(-c2ccccc2)c(C)c1NC(=O)CCl 3.63%
COc1ccc(C(=O)Nc2ccc(S(=O)(=O)NC(C)C)cc2)cc1 1.59%
COc1ccc(C)cc1NC(=S)Nc1ccccc1SC 0.14%
CN(C)c1ccc(C2Nc3ccccc3C(=O)N2NS(=O)(=O)c2ccccc2)cc1 (configuration not stated) 1.39%
S=C1Nc2cc(Cl)ccc2Sc2ccccc21 0%
CC(=O)NC1C(Oc2ccc(C)cc2)OC2COC(c3ccco3)OC2C1O (configuration not stated) 0.78%
Cc1ccc2[nH]cc(CCNC(=O)c3ccc([N+](=O)[O-])cc3)c2c1 -1.27%
Cc1ccnc(NS(=O)(=O)c2ccc(NC(=O)c3ccc(S(=O)(=O)N(C)C)cc3)cc2)n1 -0.41%
COC(=O)c1ccc(C(=O)OC)c(NC(=S)N2CCN(c3cc(Cl)ccc3C)CC2)c1 3.51%
O=C(COC(=O)CNC(=O)c1ccccc1F)NCC(F)(F)F 3.2%
CC(=O)NC1(c2ccc(F)cc2)CCN(C(=O)c2c(F)cccc2F)CC1 -0.25%
Cc1cccc(CN2CCN(Cc3cnn(-c4ccccc4F)c3)CC2CCO)n1 (configuration not stated) -0.13%
Cc1ccc(COc2ccc(/C=N/NC(=O)CN3CCCCC3)cc2)cc1 0.5%
CC(C)c1csc(CN2CCC(CO)(Cc3ccccc3)CC2)n1 1.22%
CCC1C(=O)c2ccccc2N(C)C1=O (configuration not stated) 0.28%
COC(=O)c1cc2nc(-c3ccccc3)cc(C(F)(F)F)n2n1 4.75%
COc1cccc(C2CC(c3ccccc3)=NN2S(=O)(=O)c2ccccc2)c1OC (configuration not stated) 2.56%
Cc1ccc(C(=O)NC(=S)NCc2cccnc2)cc1 5.38%
COc1cccc(CC2(CO)CCCN(CC3=Cc4cc(OC)ccc4OC3)C2)c1 (configuration not stated) 0.13%
COc1ccc(CCNc2nc(-c3cccc(NC(C)=O)c3)cs2)cc1OC -0.26%
CCO/N=C(/C)c1c(O)cc(-c2ccccc2)n(-c2ccccc2)c1=O 4.11%
COc1cc(C2C(C(=O)c3ccc(C)o3)=C(O)C(=O)N2Cc2cccnc2)ccc1O (configuration not stated) 0.23%
NC(=O)CCC(NS(=O)(=O)c1ccc(Cl)cc1)C(=O)NCc1ccccc1Cl (configuration not stated) 2.16%
COc1ccc(S(=O)(=O)NC(C)C(=O)Nc2cccc([N+](=O)[O-])c2)cc1 (configuration not stated) 0.38%
Cc1cc(OC(=O)c2ccccc2Cl)ccc1N1C(=O)CCC1=O -1.28%
O=c1c(Cl)c(NCc2ccc(F)cc2Cl)cnn1C12CC3CC(CC(C3)C1)C2 6.9%
CCOc1cc(C2C(C(=O)OC(C)C)=C(C)NC3=C2C(=O)CCC3)cc([N+](=O)[O-])c1O (configuration not stated) 3.44%
COCCCNC(=O)/C=C/c1ccc(OCc2c(F)cccc2Cl)cc1 0.89%
COCC(C)NCc1cc(Br)ccc1OC (configuration not stated) 1.56%
CC(C)(C)n1nnnc1C(c1cccs1)N(Cc1cccnc1)CC1CCCO1 (configuration not stated) 4.18%
CC(C)Oc1ccccc1C(=O)NC(CO)C(=O)O (configuration not stated) 1.42%
CCN(CCn1cccn1)Cc1nc(-c2ccc(C(=O)OC)cc2)no1 0.13%
Cc1c(C=O)c2ccccc2n1CC(=O)O 0%
COC(=O)Cn1c(=NC(=O)c2cc(OC)c(OC)c(OC)c2)sc2cc(OC)ccc21 5.03%
CCOC(=O)Cc1csc(SCC(=O)NC(C)C23CC4CC(CC(C4)C2)C3)n1 (configuration not stated) 0.91%
COc1ccccc1N1CCN(C(=O)c2cc3c(-c4ccc(Cl)cc4)nn(C)c3s2)CC1 5.62%
NC(=O)COc1ccc(NC(=O)c2ccccc2-c2ccccc2)cc1 0.63%
N/C(=N\OC(=O)CCCC(=O)O)c1ncc(C(F)(F)F)cc1Cl 1.61%
CCOC(=O)c1cc2occc2n1CC(=O)NC1CCC(C)CC1 (configuration not stated) 1.74%
Cc1cccc(C(=O)c2cccc(C)c2)c1 1.11%
COc1ccc([N+](=O)[O-])cc1NC(=O)c1ccc(N(Cc2ccccc2C)S(C)(=O)=O)cc1 4.39%
O=C(CSc1ccccc1)Nc1nnc(/C=C/c2ccccc2)s1 3.72%
O=C(NCc1ccccc1)C1CCCN(c2nc3ccsc3c(=O)s2)C1 (configuration not stated) 3.39%
CC1=C(C(=O)OCc2ccccc2)C(c2ccc(C(F)(F)F)cc2)NC(=O)N1CCCCCC(=O)O (configuration not stated) 7.19%
O=C(OCN1C(=O)c2ccccc2C1=O)/C(=C\c1ccco1)NC(=O)c1ccccc1 1.22%
CN1CCN(c2ccc(NC(=O)COc3ccc(Cl)cc3Cl)cc2)CC1 1.03%
CCc1cccc2c(=O)c(C(=O)NCCCOC)c[nH]c12 3.16%
CCN(C(=O)COC(=O)/C=C/c1nc2ccccc2s1)C1CCS(=O)(=O)C1 (configuration not stated) 2.32%
CN1C(=O)/C(=N/OC(=O)c2ccccc2Br)c2ccccc21 4.91%
CN1CCN(c2ccc(S(=O)(=O)N3CCCCC3)cc2NC(=O)Cc2ccccc2F)CC1 1.32%
CC(=O)N(CCCN(C)C)c1nc2ccc(C)cc2s1 3.5%
CC1Cc2ccccc2N1S(=O)(=O)c1c(N)n(C)c(=O)n(C)c1=O (configuration not stated) -1.31%
C=CCN(c1ccc(C(=O)Nc2cc(C)cc(C)c2)cc1)S(C)(=O)=O 1.58%
Cc1c(NS(=O)(=O)c2ccc(NC3CCCC3)c([N+](=O)[O-])c2)c(=O)n(-c2ccccc2)n1C 4.03%
CN(C)CCCO/N=C(\c1ccccc1)c1ccncc1 1.14%
CCOc1ccc(Oc2nc(C)cc(OC)n2)nn1 0.41%
COc1ccc2nc(Nc3nc(-c4cc5ccccc5oc4=O)cs3)sc2c1 3.98%
COc1ccc2c(c1)CCC/C2=N\OC(=O)c1ccccc1F 0%
COc1ccc(OC)c(CNC(=O)c2cc(=O)[nH]c3ccc(S(=O)(=O)N4CCCC4)cc23)c1 2.57%
O=C(NCCOc1ccccc1Cl)C(=O)Nc1ccccc1 4.17%
CCOC(=O)c1cnc(-c2ccccc2)nc1Oc1ccc(C)cc1 6.51%
COc1ccc(N2CCN(C(C)=C3C(=O)c4ccccc4C3=O)CC2)cc1 -1.52%
CCOC(=O)N1CCN(C(=O)c2cc3c(ccc4ccccc43)oc2=O)CC1 4.45%
O=C(OCC(=O)c1cccs1)C1=COCCO1 0.33%
COCC(C)n1c(C)cc(C(=O)COc2ccc(C)nc2[N+](=O)[O-])c1C (configuration not stated) 1.49%
O=C(CSc1cccc[n+]1[O-])c1ccc(-c2ccccc2)cc1 0.55%
COC(=O)c1ccc(CN2CCC(CO)(Cc3ccc(OC)cc3)CC2)cc1 1.4%
Clc1ccc2nc(CSc3ccccc3)cn2c1 0.13%

inhibition, active:
O=C1Cc2ccccc2Sc2ccc(Cl)cc21 9.58%
Cc1cc(C)c(C2C3=C(Nc4c2c(C)nn4-c2ccccn2)c2ccccc2C3=O)c(C)c1 (configuration not stated) 9.18%
C=CCc1ccccc1OCC(=O)N/N=C/c1ccccc1OCC 12.4%
COc1ccc(-c2nn(-c3ccccc3)cc2/C=C\C(=O)Nc2ccc(C(=O)O)cc2)cc1 9.89%
CCOC(=O)CC(=O)CSc1nc(-c2ccccc2)cc(-c2ccc(Cl)cc2)c1C#N 13.1%
COc1ccc(C(=O)/C=C/c2ccc(OC3CSC3)cc2)cc1 9.21%
O=C1c2cccc(OCC(=O)N3N=C(c4cccs4)CC3c3ccc(F)cc3)c2CCN1Cc1ccccc1 (configuration not stated) 9.86%
CCCNC(=O)OC[C@H]1O[C@H](CCO/N=C/[C@@H](NS(=O)(=O)c2ccc(C)cc2)[C@H](C)/C=C/CC(=O)OC)C=C[C@@H]1Oc1ccc(OC)cc1 14.8%
Cc1ccc(C(=O)c2c(NC(=O)c3ccccc3)sc(C)c2C)cc1 12.9%
COc1ccc(OC)c(C2C3=C(N=c4s/c(=C\c5cccc(O)c5)c(=O)n42)c2ccccc2CC3)c1 (configuration not stated) 12.7%
Cc1ccccc1OC/C(O)=C(\C#N)c1nc2ccccc2[nH]1 10.3%
COc1ccc(C)cc1NC(=O)C(Sc1ccccc1)c1ccccc1 (configuration not stated) 12%
Cn1c2ccccc2c(=O)c2c(O)cccc21 11.3%
C=CCn1c(-c2ccc(Cl)cc2)ccc(C#N)c1=O 10.6%
Cc1ccc(-c2noc(CC(c3ccccc3)c3ccccc3)n2)cc1 9.59%
Cc1ccc(Cl)cc1N1CCN(C(=O)c2cccc3c(=O)c(C)c(-c4ccccc4)oc23)CC1 8.43%
O=C(COC(=O)c1n[nH]c2ccccc12)NCc1ccccc1 8.45%
Cc1c(N=Nc2ccc(N(C)C)cc2)c(=O)n(-c2ccccc2)n1C 25.4%

Reference: PubChem BioAssay AID868 (SRMLSC, 2007)
